The panel holds about 79,000 compounds, 15% with a hit somewhere; the sample as a whole holds those more often. A number with no mark means an inactive call. The source made the active and inactive calls. Rule as the data show it: active = growth inhibition above about 70%; inactive = the rest.
Assay: NCI Yeast Anticancer Drug Screen. Data for the rad14 strain (AID 159);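 also: 0% = growth of vehicle-treated control cultures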
Conditions: S. cerevisiae rad14 strain growth inhibition, hits give high values
Description: Growth inhibition of yeast strains with defined genetic alterations is measured as a screen for potential anti-cancer activity. Selected strains with alterations in DNA damage repair or cell cycle control were exposed to compounds and growth inhibition was measured relative to vehicle treated controls. The strain used in this assay is rad14

Work on `Cc1cccc2c1nc1ccc(Cl)cc1[n+]2C` yielded a growth inhibition (at 1.2 µM) of 2%, a growth inhibition (at 3.7 µM) of 8% and a growth inhibition (at 11.0 µM) of 57%. The growth inhibition (at 33.0 µM) was 97% (active) and the growth inhibition (at 100.0 µM) was 97% (active).

For `O=[n+]1c2ccccc2n([O-])c2cc(Br)ccc21`, the growth inhibition (at 1.2 µM) was 36%, the growth inhibition (at 3.7 µM) was 56% and the growth inhibition (at 11.0 µM) was 95% (active). For the same molecule, the growth inhibition (at 33.0 µM) was 100% (active) and the growth inhibition (at 100.0 µM) was 98% (active).

Work on `Cc1ccccc1N=Cc1cc(Cl)ccc1O` yielded a growth inhibition (at 1.2 µM) of -2%, a growth inhibition (at 3.7 µM) of 1% and a growth inhibition (at 11.0 µM) of 11%. The growth inhibition (at 33.0 µM) was 44% and the growth inhibition (at 100.0 µM) was 98% (active).

For `Cc1c2cc[n+](Cc3ccc(I)cc3)cc2c(C)c2c1[nH]c1ccccc12`, the growth inhibition (at 1.2 µM) was 12%, the growth inhibition (at 3.7 µM) was 0% and the growth inhibition (at 11.0 µM) was 94% (active). For the same molecule, the growth inhibition (at 33.0 µM) was 97% (active) and the growth inhibition (at 100.0 µM) was 96% (active).

`CNC(=O)OCc1c(COC(=O)NC)c(-c2ccc(Cl)cc2)n2c1CCC2` showed a growth inhibition (at 1.2 µM) of -34%, a growth inhibition (at 3.7 µM) of -31% and a growth inhibition (at 11.0 µM) of -39%. The growth inhibition (at 33.0 µM) was 2% and the growth inhibition (at 100.0 µM) was 98% (active).

Molecule `Cc1sc2ccc3ccccc3c2[n+]1C` has a growth inhibition (at 1.2 µM) of -34%, a growth inhibition (at 3.7 µM) of -22% and a growth inhibition (at 11.0 µM) of -29%. For the same molecule, the growth inhibition (at 33.0 µM) was -28% and the growth inhibition (at 100.0 µM) was 85% (active).

For `Cc1ccc(Sc2ccccc2N)cc1`, the growth inhibition (at 1.2 µM) was -4%, the growth inhibition (at 3.7 µM) was -18% and the growth inhibition (at 11.0 µM) was -10%. For the same molecule, the growth inhibition (at 33.0 µM) was 32% and the growth inhibition (at 100.0 µM) was 99% (active).

In the case of `COc1cc(C2c3cc4c(cc3OC(OC(C)=O)C2C)OCO4)cc(OC)c1OC` (stereo not given), the growth inhibition (at 1.2 µM) is reported as -3%, the growth inhibition (at 3.7 µM) is reported as -4% and the growth inhibition (at 11.0 µM) is reported as -11%. It also gave a growth inhibition (at 33.0 µM) of -10% and a growth inhibition (at 100.0 µM) of 52%.
